Measured values: PubChem BioAssay (NCATS)
Values joined by “and” are separate entries in the source; they are usually repeats but may differ in a detail not shown here. Equal values may be shown once. Records with an inconclusive call do not appear. Active and inactive are the calls of the source. Unless noted, the call rests on the fitted dose curve; in most records, active means well fitted curve in the direction sought with a large enough effect; inconclusive means small, poorly fitted or top-dose-only effect, or another doubt; inactive means no such curve, though single readings can be large; an effect the other way counts as inactive or inconclusive.

Experiments:
[1] = Cell Viability - N2a (AID 540); settings: N2a mouse neuroblastoma cell viability; activity change, negative = cytotoxicity: at 92.2 µM (top of the series);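 further: plate controls were DMSO alone for no effect and tamoxifen control for full effect; nearly all actives have a fitted effect of over 45% in size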
Method in brief: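 First, 1500 N2a cells per well incubate 5 hr at 37 °C; next, compounds are added and incubated 40 hr at 37 °C; finally CellTiter-Glo is added and luminescence read after 20 min, with AC50 derived by Hill modeling.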

[2] = Cell Viability - SH-SY5Y (AID 544); settings: SH-SY5Y neuroblastoma cell viability; viability change, negative = cytotoxic: at 92.2 µM (top of the series); further: nearly all actives have a fitted effect of over 55% in size; further: potency means the concentration at half of the fitted maximal effect;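 on viability change, negative = cytotoxic: 0% = DMSO alone and -100% = 100 µM tamoxifen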
Method in brief: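 Cytotoxicity is scored as a concentration-dependent fall in intracellular ATP in human SH-SY5Y cells treated 40 hr in complete culture medium. Potency is expressed as AC50 from a Hill equation fit.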

[3] = Cell Viability - LYMP2-001 (AID 921);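 further: 0% = DMSO only and full inhibition = tetraoctylammonium bromide control wells; nearly all actives have a fitted effect of over 70% in size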
Method in brief: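 Human lymphoblastoid LYMP2-001 cells, 2500 per well, in complete medium, treated 24 h at 37 C. Viability from cellular ATP by CellTiter-Glo luminescence; AC50 from Hill-equation fits of qHTS concentration-response.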

[4] = MultiTox-Fluor Cytotoxicity Assay - LYMP1-002 - Dead Cells (AID 960); further: nearly all actives have a fitted effect of over 60% in size; further: potency means the concentration at half of the fitted maximal effect
Method in brief: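 Acute cytotoxicity in a human lymphoblastoid line is scored as rising dead-cell protease signal after 16 hr exposure at 37 C, measured fluorometrically (485/520).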

[5] = Cell Viability - LYMP2-005 (AID 967);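 further: plate controls were DMSO only for no effect and 92 µM tetraoctylammonium bromide control for full effect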
Method in brief: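 Human lymphoblastoid LYMP2-005 cells, 2,500 per well in complete medium, rested 5 h at 37C then compound-treated 24 h at 37C. Intracellular ATP read by CellTiter-Glo luminescence after 30 min at room temperature; AC50 from Hill-equation fits of concentration-response data.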

[6] = Cell Viability - LYMP2-009 (AID 968);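 further: 0% = DMSO alone and the full-kill end = tetraoctylammonium bromide at 92 µM; nearly all actives have a fitted effect of over 55% in size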
[7] = Cell Viability - LYMP2-015 (AID 971);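 further: 0% = DMSO only and full effect = 92 µM tetraoctylammonium bromide; nearly all actives have a fitted effect of over 55% in size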
Method in brief: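 Acute toxicity was scored as a concentration-dependent drop in intracellular ATP in lymphoblastoid cells after 24 hr compound exposure in complete medium. Detection used CellTiter-Glo luciferase luminescence.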

[8] = Cell Viability - LYMP2-017 (AID 972);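 further: cells exposed to compound for 24 hours at 37 °C; on the % scale 0 is the no-effect control and ±100 the full control effect; nearly all actives have a fitted effect of over 55% in size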
Method in brief: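 Steps: plate 2500 lymphoblastoid cells per well; incubate 5 hr at 37 C; add compound across a concentration series and incubate 24 hr at 37 C; add CellTiter-Glo and read luminescence after 30 min at room temperature; fit Hill curves for AC50.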

[9] = Cell Viability - LYMP2-010 (AID 981)
Method in brief: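 Acute toxicity is scored as a concentration-dependent loss of cellular ATP in human lymphoblastoid cells after 24 hr compound exposure in complete medium. Tetraoctylammonium bromide is the positive control.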

[10] = qHTS assay for small molecule agonists of retinoid X receptor alpha signaling (AID 588544; calls by dose curve); settings: HEK293T RXRa-UAS-bla, beta-lactamase reporter, 18 h; 530 nm emission
[11] = target: Retinoic acid receptor RXR-alpha (Homo sapiens) (UniProt P19793); assay: as above
Sequence of Retinoic acid receptor RXR-alpha (Homo sapiens) (P19793 whole entry, looked up): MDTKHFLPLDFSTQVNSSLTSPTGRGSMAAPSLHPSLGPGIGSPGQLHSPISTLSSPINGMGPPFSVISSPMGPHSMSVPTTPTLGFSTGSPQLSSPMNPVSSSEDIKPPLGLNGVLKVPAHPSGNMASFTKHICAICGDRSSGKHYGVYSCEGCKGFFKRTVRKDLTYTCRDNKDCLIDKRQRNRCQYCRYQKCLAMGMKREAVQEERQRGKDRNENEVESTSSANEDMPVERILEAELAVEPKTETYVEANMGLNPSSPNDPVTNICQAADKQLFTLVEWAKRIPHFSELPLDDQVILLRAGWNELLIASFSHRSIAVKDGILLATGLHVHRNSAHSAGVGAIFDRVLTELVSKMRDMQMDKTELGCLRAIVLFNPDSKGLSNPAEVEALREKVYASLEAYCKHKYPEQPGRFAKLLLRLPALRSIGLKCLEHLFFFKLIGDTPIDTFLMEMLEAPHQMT

[12] = qHTS assay for small molecule disruptors of the mitochondrial membrane potential - 1 hr assay (AID 651754; calls by dose curve; further: nearly all actives have a fitted effect of over 35% in size; further: potency means the concentration at half of the fitted maximal effect)
Method in brief: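 Steps: seed HepG2 cells and let attach overnight; pin-transfer compound or vehicle; incubate 1 hr at 37C; add Mito-MPS dye for 30 min; read two-channel fluorescence for monomer and aggregate forms.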

[13] = qHTS assay for small molecule disruptors of the mitochondrial membrane potential - 5 hr assay (AID 651755; calls by dose curve; further: nearly all actives have a fitted effect of over 40% in size; further: potency means the concentration at half of the fitted maximal effect)
Method in brief: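 HepG2 cells, attached overnight at 37C, were exposed to compound or DMSO for 5 hr at 37C, 5% CO2. Mito-MPS dye was then added for 30 min, and fluorescence read at 490/535 nm (monomers) and 540/590 nm (aggregates).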

[14] = qHTS assay for small molecule agonists of the antioxidant response element (ARE) signaling pathway measured by Nrf2-dependant transcriptional activity (AID 720636; active means well fitted curve in the direction sought with a large enough effect in the repeat runs; an effect the other way counts as inactive or inconclusive;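 further: HepG2 cells with an ARE-driven luciferase reporter; % of control where 0% means no effect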)
Method in brief: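 Attachment 6 hr at 37 C, then compound versus DMSO vehicle for 16 hr in ARE-luc HepG2 cells (1% dialyzed FBS); luminescence recorded 30 min after ONE-Glo addition at room temperature.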

[15] = target: Nuclear receptor subfamily 1 group I member 2 (Rattus norvegicus) (UniProt Q9R1A7); assay: qHTS assay for small molecule activators of the rat pregnane X receptor (rPXR) signaling pathway (AID 651751; call rule not given here; further: 0% is about no effect); settings: rPXR reporter cells, luciferase (One-Glo), 24 h
Sequence of Nuclear receptor subfamily 1 group I member 2 (Rattus norvegicus) (Q9R1A7 whole entry, looked up): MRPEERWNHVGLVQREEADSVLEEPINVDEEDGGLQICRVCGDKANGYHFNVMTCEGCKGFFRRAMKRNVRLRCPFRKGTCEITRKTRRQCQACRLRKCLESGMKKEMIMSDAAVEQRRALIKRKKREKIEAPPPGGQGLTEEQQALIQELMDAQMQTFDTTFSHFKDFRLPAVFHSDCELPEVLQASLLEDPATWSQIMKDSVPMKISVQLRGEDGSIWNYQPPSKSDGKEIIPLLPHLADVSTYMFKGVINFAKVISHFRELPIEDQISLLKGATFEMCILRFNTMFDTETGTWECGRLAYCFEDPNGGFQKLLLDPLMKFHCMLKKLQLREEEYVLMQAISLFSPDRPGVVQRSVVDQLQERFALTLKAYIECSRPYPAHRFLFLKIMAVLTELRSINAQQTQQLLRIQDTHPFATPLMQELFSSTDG

[16] = Cell Viability - SK-N-SH (AID 435; calls by dose curve;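 further: potency means the concentration at half of the fitted maximal effect; compound exposure lasted 40 h at 37 °C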); settings: SK-N-SH neuroblastoma cell viability qHTS
Method in brief: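 SK-N-SH neuroblastoma cells (1500/well) treated 40 h at 37 °C in complete medium; viability read as cellular ATP by CellTiter-Glo luminescence. Normalized to DMSO and 100 uM tamoxifen; AC50 from Hill fits of qHTS concentration-response.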

[17] = Cell Viability - Renal Proximal Tubule (AID 545); settings: renal proximal tubule cells viability, primary cells of rat origin; activity change, negative = cytotoxicity: at 91.7 µM (top of the series); further: nearly all actives have a fitted effect of over 40% in size; further: potency means the concentration at half of the fitted maximal effect;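 on activity change, negative = cytotoxicity: 0% = DMSO only and -100% = 100 µM tamoxifen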
Method in brief: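 Rat renal proximal tubule primary cells, 1000/well, exposed to compounds for 40 hr at 37 °C in complete medium; cellular ATP read by CellTiter-Glo luminescence. AC50 from concentration-response fitted with standard Hill equation.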

[18] = target: Thyroid hormone receptor beta (Homo sapiens) (UniProt P10828); assay: qHTS assay for small molecule agonists of thyroid hormone receptor beta signaling (AID 588545; calls by dose curve)
Sequence of Thyroid hormone receptor beta (Homo sapiens) (P10828 whole entry, looked up): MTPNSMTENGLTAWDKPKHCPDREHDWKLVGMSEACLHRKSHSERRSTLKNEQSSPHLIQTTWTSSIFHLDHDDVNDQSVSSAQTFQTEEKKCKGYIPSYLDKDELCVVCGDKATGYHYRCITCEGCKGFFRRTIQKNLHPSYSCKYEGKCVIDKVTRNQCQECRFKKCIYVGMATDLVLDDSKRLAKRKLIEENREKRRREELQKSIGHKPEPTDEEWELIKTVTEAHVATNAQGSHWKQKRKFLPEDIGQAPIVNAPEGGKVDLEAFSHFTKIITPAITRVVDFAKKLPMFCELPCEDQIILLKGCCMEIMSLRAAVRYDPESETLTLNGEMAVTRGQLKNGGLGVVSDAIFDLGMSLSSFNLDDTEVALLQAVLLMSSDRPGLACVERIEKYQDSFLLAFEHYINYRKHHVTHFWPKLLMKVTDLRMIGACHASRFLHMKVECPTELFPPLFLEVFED
Method in brief: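 Agonist activity was read as beta-lactamase CCF4 fluorescence (405 ex, 460/530 em), scaled between DMSO (0%) and 10 nM T3 (100%), then Hill-fitted for EC50 and efficacy. HEK 293 TR-UAS-bla cells in 2% charcoal/dextran FBS medium were exposed 18 h at 37 C.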

[19] = Cell Viability - Hek293 (AID 427;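 active means compounds whose dose-response curve shows a full or clear partial loss of cell viability, called from curve shape rather than a numeric limit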;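 further: potency means the concentration at half of the fitted maximal effect; cells exposed to compound for 40 hours at 37 °C before reading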); settings: qHTS
Method in brief: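 qHTS, human embryonic kidney (adenovirus-transformed) cells; 40 hr cpd, 37 °C; CellTiter-Glo ATP luminescence. Norm: DMSO = 0, 100 uM tamoxifen = 100% inhibition. Hill-fit AC50.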

[20] = Cell Viability - LYMP2-019 (AID 973)
Method in brief: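 Cells plated at 2500/well and allowed 5 hr at 37 C before compound addition. After 24 hr incubation, CellTiter-Glo reagent was added, plates sat 30 min at room temperature, and luminescence was recorded.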

CCCCCCCC/C=C\CCCCCCCC(=O)N(CCO)CCO
13.2%: max response [10]
active: activity change, negative = cytotoxicity [1] -111% | viability change, negative = cytotoxic [2] -99.3% | Potency [4] 31.6 µM
inactive: Potency [3] | Potency [5] | Potency [6] | Potency [7] | Potency [8] | Potency [9] | Potency [11] | Potency [12] | Potency [13] | Potency [14] | max response [15] 3.59%

Cc1c(C(=O)O)c(O)cc2c1C(=O)c1c(O)c([C@H]3O[C@H](CO)[C@@H](O)[C@H](O)[C@H]3O)c(O)c(O)c1C2=O
active: Potency [16] 38.2 µM | Potency [17] 31.6 µM
inactive: Potency [4] | Potency [11] | Potency [18] | Potency [12] | Potency [13] | Potency [14] | max response [15] -9.27%
-6.4%: max response [10]

O=C(Cl)c1ccc([N+](=O)[O-])cc1
-12.7%: max response [10]
inactive: Potency [19] > 92 µM | activity change, negative = cytotoxicity [1] 7.26% | Potency [17] | Potency [3] | Potency [4] | Potency [6] | Potency [7] | Potency [8] | Potency [20] | Potency [9] | Potency [11] | Potency [18] | Potency [12] | Potency [13] | Potency [14] | max response [15] -6.29%

O=[N+]([O-])c1cc(N(CCO)CCO)ccc1NCCO
7.09% and -3.73%: max response [10]
inactive: Potency [3] | Potency [4] | Potency [5] | Potency [6] | Potency [7] | Potency [9] | Potency [11] | Potency [18] | Potency [12] | Potency [14] | max response [15] -6.76% and -5.03%

CCN(CC)c1ccc(N)cc1
active: activity change, negative = cytotoxicity [1] -118% | viability change, negative = cytotoxic [2] -88.7% | Potency [12] 29.8 µM | Potency [13] 29.8 µM
inactive: Potency [4] | max response [15] 3.24%

Cc1cc2nc(N)sc2cc1C
inactive: Potency [19] > 92 µM | Potency [16] > 92 µM | Potency [2] | Potency [3] | Potency [4] | Potency [5] | Potency [6] | Potency [7] | Potency [8] | Potency [20] | Potency [9] | Potency [11] | Potency [18] | Potency [12] | Potency [13]
-11.8%: max response [10]

Cc1cc(-c2ccc(N=Nc3cc(S(=O)(=O)O)c4ccccc4c3N)c(C)c2)ccc1N=Nc1cc(S(=O)(=O)O)c2ccccc2c1N
active: Potency [2] 31.6 µM
inactive: Potency [20] | Potency [11] | Potency [18] | Potency [14] | max response [15] -3.26%
-22%: max response [10]

Nc1ccc2c(c1)C(=O)c1ccccc1C2=O
6.46% and 2.42%: max response [10]
active: Potency [12] 1.33 µM | Potency [13] 1.5 µM
inactive: Potency [19] > 92 µM | activity change, negative = cytotoxicity [1] -27.2% | Potency [4] | Potency [5] | Potency [11] | Potency [18]

c1ccc(Nc2cccc3ccccc23)cc1
inactive: Potency [19] > 92 µM | Potency [16] > 92 µM | Potency [2] | Potency [17] | Potency [3] | Potency [5] | Potency [6] | Potency [7] | Potency [8] | Potency [20] | Potency [9] | Potency [11] | Potency [18]
-7.08% and 4.25%: max response [10]

Cc1c2ccccc2c(C)c2c1ccc1ccccc12
active: Potency [2] 7.94 µM | Potency [4] 25.1 µM | Potency [12] 37.6 µM | Potency [13] 33.5 µM
inactive: activity change, negative = cytotoxicity [1] -25% | Potency [5] | Potency [6] | Potency [20] | Potency [14]
